# Hits are enriched below; roughly 2.3% of the tested compounds scored in any of these assays.
# TDP-43 yeast inh – inhibitors of TDP-43 toxicity in yeast. Potency, µM (titrated, usually from 46.1 µM), inactives show top-dose growth rescue (activation), actives largely listed as activators. TDP-43 expressing yeast growth rescue, BacTiter-Glo, 24 h. 1.8% of 410,000 active; also: potency is read from the fitted curve at half-maximal effect; % of control where 0% means no effect; nearly all actives have a fitted effect of over 50% in size
#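 Yeast expressing TDP-43 (pregrown in raffinose, seeded at OD600=0.02 in galactose medium) exposed to compounds 24 hr at 30 deg C. Growth read by BacTiter-Glo luminescence; rescue of toxicity appears as increased signal.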
# pAkt inh – Akt phosphorylation inhibition; Neuro2A IGF-stimulated pAkt S473 HTRF, 20 min; stronger effect = lower value; activity change, % for hits at 50 µM; 0.32% of 360,000 active; AID 651550; in the data active = activity change below about -80%; inconclusive = mostly about -51% to -80%; also: % is scaled to controls: 0 for no effect and ±100 for the full control effect
#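 Single-point screen (50 µM final compound) in Neuro2A cells stimulated 20 min with 6 nM IGF at 37 deg C. After lysis, Ser473-phosphorylated Akt read by HTRF (ex 330 nm, em 615/665 nm) as the 665/615 ratio.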
# Abeta yeast res – A-beta toxicity reversal in yeast; yeast expressing A-beta42, growth rescue, OD600, 48 h; response scale: 0% DMSO, 100% iron-clioquinol control; AID 1347071; 0.063% of 410,000 active; Potency, µM (top dose mostly 46.1 µM), most hits filed as activators; also: potency is read from the fitted curve at half-maximal effect; nearly all actives have a fitted effect of over 55% in size
#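 Growth rescue measured by 600 nm absorbance after 48 h yeast culture at 30 C with compound. Values normalized between DMSO and an equimolar ferric chloride plus clioquinol control.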
# FUS yeast rescue – suppressors of FUS proteinopathy in yeast; S. cerevisiae FUS-expressing, growth rescue, OD600, 24 h; Potency, µM (titrated, usually from 76.6 µM), hits mostly activators; 0.24% of 390,000 active;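 also: potency is read from the fitted curve at half-maximal effect; plate controls were DMSO vehicle for no effect and reference control for full effect; nearly all actives have a fitted effect of over 55% in size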
#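 Yeast expressing FUS under galactose induction, OD 0.005 in 2% galactose medium; compounds in a dilution series, 24 h at 30C. Growth rescue by absorbance at 600 nm; CP55940 positive control, DMSO negative.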
# aSyn yeast inh – rescues yeast growth from alpha-synuclein toxicity | Yeast expressing alpha-synuclein, growth rescue, BacTiter-Glo, 24 h | 0.14% of 370,000 active | Potency, µM (doses to about 46.1 µM), without a hit: at the top dose growth rescue (activation), hits mostly activators; also: potency is read from the fitted curve at half-maximal effect; % of control where 0% means no effect; nearly all actives have a fitted effect of over 65% in size
#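 Screening used galactose-induced yeast with toxic alpha-synuclein levels, exposed to compound for 24 hr at 30 deg C. Cell growth, read with BacTiter-Glo luminescence, gave the measured signal.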
# * marks the source's active call; other numbers are inactive results; i = inactive; u = inconclusive; x = no result given; [ ] = remark or other dose. Unless noted, calls follow the shape of the dose curve; as a rule, active = well fitted curve in the direction sought with a large enough effect; inconclusive = small, poorly fitted or top-dose-only effect, or another doubt; inactive = no such curve, though single readings can be large; an effect the other way counts as inactive or inconclusive.
SMILES,TDP-43 yeast inh,pAkt inh,Abeta yeast res,FUS yeast rescue,aSyn yeast inh
N/C(=N\OC(=O)c1ccc(Cl)c([N+](=O)[O-])c1)c1ccccn1,16µM*,i,i,i,-6%
O=C1c2cc3c(cc2CCC1c1ccc2c(c1)OCO2)OCO3 (centres undefined),16µM*,i,i,i,-4%
COc1ccc(Nc2nnc(SCC(=O)/C=C3/N(C)c4ccccc4C3(C)C)s2)cc1,11µM*,i,i,x,14%
COc1cccc(Cn2c(=O)n(-c3ccccc3C)c(=O)c3c2c2cc(C)ccc2n3C)c1,22%,x,i,i,x
COc1cccc(NC(=O)C2CCCN(c3nnc(-n4c(C)ccc4C)s3)C2)c1 (centres undefined),15%,x,i,i,x
Cc1ccc2c(Cl)cc(Cl)c(OCC(=O)N3CCCC3)c2n1,7%,i,i,i,-1%
Clc1ccc(SCc2cc(N3CCOCC3)nc(-c3ccccn3)n2)cc1,-10%,i,13µM*,i,0%
Cc1[nH]nc(Nc2ccc(C(C)C)cc2)c1[N+](=O)[O-],13µM*,i,i,i,-10%
Cc1c(C(=S)Nc2ccccc2)cnn1-c1ccccc1,16µM*,i,i,x,6%
Cc1ccc(Cn2c(C)c3cnn(CC(=O)N4CCN(c5cc(C)ccc5C)CC4)c(=O)c3c2C)cc1,16µM*,x,i,u,x
c1ccc(-c2csc3ncnc(Sc4nnnn4-c4ccccc4)c23)cc1,x,x,x,x,0%
COc1ccc(C(=O)NC(=S)Nc2ccccc2N2CCCCC2)cc1[N+](=O)[O-],16µM*,i,u,u,-1%
O=C(NC(=S)NC1CCCCCC1)c1cncc(Br)c1,16µM*,i,u,x,-14%
COc1ccc(NC(=O)CSc2nc3ccccc3n2Cc2cccc(OC)c2)cc1,0%,x,i,i,x
Cc1ccccc1-c1cc2c(c3c1ccn3C)C1CCC2O1 (centres undefined),11µM*,i,u,i,-2%
CN1/C(=C/C(=O)COC(=O)C2COc3ccccc3O2)C(C)(C)c2ccccc21 (centres undefined),32µM*,i,i,i,2%
OC[C@@H]1CN(Cc2ccc(F)cc2)C[C@H](n2cnc3c(N4CCN(c5ccccc5)CC4)ncnc32)O1,26%,i,i,u,u
CC(=O)NC(=S)Nc1ccc(NC(=S)NC(=O)/C=C/c2ccco2)cc1,0%,i,i,i,-2%
COc1ccc(/C=C(\C#N)C(=O)NC(C)c2ccccc2)cc1O (centres undefined),20µM*,i,u,i,27%
CC(=O)C1=CCC(c2ccc(C)cc2)N(S(=O)(=O)c2ccc(C)cc2)C1 (centres undefined),19%,i,i,i,9%
Cc1cccc(N(C)c2nc3ccc(C)cc3n3cnnc23)c1,13µM*,x,i,i,x
CCOC(=O)c1scc(-c2ccccc2)c1S(=O)(=O)Nc1ccc(N(C)C)cc1,-2%,x,i,i,x
O=c1c2ccccc2oc2ccc(C#CC3(O)CCCCC3)cc12,20µM*,i,i,u,-12%
Cc1ccc(CNC(=O)Cn2c(=O)n(-c3ccc(Cl)cc3)c(=O)c3c(C)c(C)sc32)cc1,-11%,x,i,i,x
COc1ccc(C(=O)N2CCN(c3cccc(Cl)c3)CC2)cc1,u,i,i,x,6%
SMILES,TDP-43 yeast inh,pAkt inh,Abeta yeast res,FUS yeast rescue,aSyn yeast inh
CCC(Sc1nc2c(sc3ccccc32)c(=O)n1CCc1ccc(OC)c(OC)c1)C(=O)N(CC)CC (centres undefined),0%,x,i,i,x
COc1ccccc1N1CCN(C(=O)Nc2ccc([N+](=O)[O-])cc2)CC1,14µM*,i,i,i,6%
COC(=O)c1scc(-c2ccc(C)cc2)c1S(=O)(=O)Nc1ccc(F)cc1F,u,x,i,i,x
COc1cccc(C(=O)c2c[nH]c(C(=O)NCc3ccco3)c2)c1,9%,-112%*,i,i,0%
O=C(CSc1nnc(-c2cc3ccccc3cc2O)n1Cc1ccco1)N1CCc2ccccc2C1,-20%,i,i,16µM*,9%
COc1ccc(CCC(=O)NCc2nc3cccnc3n2Cc2ccc(C)cc2)cc1,19%,x,i,i,x
O=C(Cn1nnc(-c2ccccc2)n1)N=Nc1c(O)[nH]c2ccccc12,0%,-105%*,i,i,3%
COc1cc(C(=O)NCc2nnnn2-c2ccc(C)c(C)c2)cc(OC)c1OC,9%,x,i,i,x
CCCOc1ccc(N2C(=O)CC(N3CCN(c4ccccc4OC)CC3)C2=O)cc1 (centres undefined),25µM*,i,i,i,u
C=CCN1C(=O)/C(=C/c2ccc(O)c(OC)c2)S/C1=N/c1nccs1,22µM*,i,i,x,13%
Cc1cc(C)c(C(=O)N2CCCC(Nc3ccc(F)cc3)C2)o1 (centres undefined),24%,i,i,i,0%
CCOc1cc(C2Sc3ccccc3NC3=C2C(=O)c2ccccc23)ccc1O (centres undefined),11µM*,x,i,u,x
CC(=O)Nc1ccc(C2=CC(=O)C[C@H](c3ccc(Cl)cc3)C2)cc1,35µM*,i,i,u,2%
Oc1ccccc1N1CCN(c2ncnc3scc(-c4ccccc4)c23)CC1,18µM*,i,i,u,26%
Cc1c(C(=O)N(Cc2cccc(F)c2)C2CCS(=O)(=O)C2)oc2cc(Br)ccc12 (centres undefined),27%,x,i,i,x
COc1ccc2oc(=O)c(-c3cn4c(n3)sc3cc(F)ccc34)cc2c1,11%,x,i,i,x
O=C(NCc1ccc(C(F)(F)F)cc1)c1cccc2c(-c3ccc(F)c(F)c3)coc12,0%,i,i,i,10%
N#CCSc1nnc(Cc2cccs2)n1C1CCCCC1,u,i,i,i,-3%
CC(=O)c1cccc(Nc2nc(-c3sc(C)nc3C)cs2)c1,11µM*,i,i,i,-6%
COc1ccc(N=Nc2nc3ccc(Br)cc3n2C)cc1,13µM*,-106%*,i,i,-15%
CC1CCN(c2nc3ccc(C(=O)O)cc3s2)CC1,4µM*,i,i,x,-11%
C=CCc1c(C)nc2nc(SCC(=O)Nc3cccc(Cl)c3)nn2c1C,32µM*,x,i,i,x
O=C(CC(=O)c1ccccn1)c1ccccc1,u,i,u,x,13µM*
CC(=O)N1N=C(c2ccc(Cl)cc2)CC1c1ccc([N+](=O)[O-])cc1 (centres undefined),-5%,i,i,i,-1%
COc1cc(OC)c(/C=C/c2nccc3ccccc23)c(OC)c1,x,x,x,x,-10%
CCNc1cc2c(cc1O)CCC1C2CCC2(C)C(O)CCC12 (centres undefined),u,i,i,x,14%
COc1ccc(NC(=O)N2CCN(S(=O)(=O)c3ccc4c(ccn4C)c3)CC2)c(OC)c1,0%,x,i,13µM*,2%
COc1ccc(OC)c2sc(N3CCN(C(=O)c4ccc5c(c4)CCCC5)CC3)nc12,u,x,i,u,x

# Assay outcomes from PubChem BioAssay.
